Assay results reported in PubChem BioAssay (EPA / NIEHS).
Results filed as inconclusive are left out. The source made the active and inactive calls. Rule for the calls: active = hit-call score of the fitted dose curve at least 0.9, where 1 is the maximum; inconclusive = response in the unintended direction; inactive = score below 0.9.

Test: ATG_Hpa5_TRANS: Attagene TRANS-FACTORIAL HepG2 Assay for human GAL4-Hpa5 Hepatocyte Transcription Factor Basal Promoter (AID 2282975);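 note: hits are increases in reporter mRNA over DMSO baseline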
Conditions: HepG2 Attagene GAL4-Hpa5 transcription reporter
Procedure: ATG_TRANS is a cell-based, multiplexed-readout assay that uses HepG2, a human liver cell line, with measurements taken at 24 hours after chemical dosing in a 24-well plate.ATG_Hpa5_TRANS is one of 30 assay component(s) measured or calculated from the ATG_TRANS assay. It is designed to make measurements of mRNA induction, a form of inducible reporter, as detected with fluorescence intensity signals by Reverse transcription polymerase chain reaction (RT-PCR) and Capillary electrophoresis technology.Data from the assay component ATG_Hpa5_TRANS was analyzed into 1 assay endpoint. This assay endpoint, ATG_Hpa5_TRANS, was analyzed in the positive analysis fitting direction relative to DMSO as the negative control and baseline of activity. Using a type of inducible reporter, measures of mRNA for gain-of-signal activity can be used to understand the background control at the transcription factor-level as they relate to the gene . Furthermore, this assay endpoint can be referred to as a secondary readout, because this assay has produced multiple assay endpoints where this one serves a background control function. To generalize the intended target to other relatable targets, this assay endpoint is annotated to the background measurement intended target family, where the subfamily is internal marker.
Human liver HepG2 cells are transiently transfected with multiple reporter transcription units (MRTUs) in 6-well plates using FuGene 6 reagent (Roche; 3 ml FuGene/1 mg DNA). The MRTU constructs are regulated by a cis-regulating element (promoter). […] A major difference between the CIS and TRANS system is that in CIS activities of endogenous TFs are measured, whereas the TRANS assay evaluates changes in activities of exogenous, chimeric NR-Gal4 proteins. […] At the end of 24 hour incubation, total RNA was isolated using TriZol reagent (Invitrogen). The isolated RNA is then reverse-transcribed using oligo(dT) primer and Mo-MLV reverse transcriptase (Invitrogen) with DNAse I (Ambion) treatment for 30 min. The one-tenth of the produced cDNA was amplified by PCR using Taq DNA polymerase (Invitrogen) and two reporter sequence-specific primers. The PCR products were fluorescently labeled by primer extension with 6-arboxyfluorescein (6-FAM) 5'-labeled reporter sequence-specific primer (2 min at 95 C, 20 s at 68 C and 10 min at 72 C) and these products were digested with 5U of HpaI (New England Biolabs) for 2h at 37 C. The fragments were purified using Qiaquick PCR columns (Qiagen), analyzed on an ABI 3130xL genetic analyzer (Applied Biosystems) with peak positions identified by using a set of X-rhodamine (ROX)-labeled MapMarker1000 molecular weight standards (BioVentures). The raw capillary electrophoresis data was processed using Attagraph software (Attagene).

SMILES | outcome
O=C(O)CCCOc1ccc(Cl)cc1Cl | inactive
CCCN(CCC)c1c([N+](=O)[O-])cc(C(F)(F)F)cc1[N+](=O)[O-] | inactive
COc1nn(CSP(=S)(OC)OC)c(=O)s1 | inactive
Cc1[nH]c(=O)n(C(C)(C)C)c(=O)c1Cl | inactive
CC(C)(C)C(O)C(Oc1ccc(Cl)cc1)n1cncn1 (stereo unspecified) | inactive
CCOc1nc(NC)nc(NC(=O)NS(=O)(=O)c2ccccc2C(=O)OC)n1 | inactive
CCC(C)(NC(=O)c1cc(Cl)c(C)c(Cl)c1)C(=O)CCl (stereo unspecified) | inactive
CNC(=O)CSP(=S)(OC)OC | inactive
C#CCN1C(=O)COc2cc(F)c(N3C(=O)C4=C(CCCC4)C3=O)cc21 | inactive
ClC1C(Cl)C(Cl)C(Cl)C(Cl)C1Cl (stereo unspecified) | inactive
O=[N+]([O-])c1c(Cl)c(Cl)c(Cl)c(Cl)c1Cl | inactive
CC1(C)C(C=C(Cl)Cl)C1C(=O)OC(C#N)c1ccc(F)c(Oc2ccccc2)c1 (stereo unspecified) | inactive
CCCN(CCOc1c(Cl)cc(Cl)cc1Cl)C(=O)n1ccnc1 | inactive
CCc1ccc(C(=O)NN(C(=O)c2cc(C)cc(C)c2)C(C)(C)C)cc1 | inactive
O=S(=O)(O)C(F)(F)C(F)(F)C(F)(F)C(F)(F)C(F)(F)C(F)(F)C(F)(F)C(F)(F)F | inactive
CCN(CC)C(=O)SCc1ccc(Cl)cc1 | inactive
N#Cc1c(Cl)c(Cl)c(Cl)c(C#N)c1Cl | inactive
O=C1c2ccccc2C(=O)N1SC(Cl)(Cl)Cl | inactive
COP(=S)(OC)Oc1ccc(SC)c(C)c1 | inactive
CC[C@H](C)[C@H]1O[C@]2(C=C[C@@H]1C)C[C@@H]1C[C@@H](C/C=C(\C)[C@@H](O[C@H]3C[C@H](OC)[C@@H](O[C@H]4C[C@H](OC)[C@@H](O)[C@H](C)O4)[C@H](C)O3)[C@@H](C)/C=C/C=C3\CO[C@@H]4[C@H](O)C(C)=C[C@@H](C(=O)O1)[C@]34O)O2 (tested in a mixture with another compound) | inactive
CCC(C)(C)C(=O)OC1=C(c2ccc(Cl)cc2Cl)C(=O)OC12CCCCC2 | inactive
O=C(O)COc1ccc(Cl)cc1Cl | inactive
CCC(C)Nc1c([N+](=O)[O-])cc(C(C)(C)C)cc1[N+](=O)[O-] (stereo unspecified) | inactive
O=[N+]([O-])/N=C1\NCCN1Cc1ccc(Cl)nc1 | inactive
C[C@H]1[C@H](c2ccc(Cl)cc2)SC(=O)N1C(=O)NC1CCCCC1 | inactive
CNC(=O)Oc1cccc(N=CN(C)C)c1 | inactive
